# TDP1 cell CPT – growth inhibition of DT40 Tdp1-/-;hTDP1 cells with camptothecin (screen for TDP1 inhibitors); 420,000 compounds, 12% hits; Potency, µM (highest dose often 46.2 µM), for inactives: at the highest dose activity change, negative = growth inhibition, usual class: inhibitors; chicken DT40 Tdp1-/-;hTDP1 cells + 20 nM CPT, ATP luminescence, 48 h; AID 686979; also: potency is read from the fitted curve at half-maximal effect; nearly all actives have a fitted effect of over 55% in size
#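 Cell growth measured by CellTiter-Glo luminescence after a minimum 48 h, 37 C compound exposure with 20 nM CPT in Tdp1-knockout DT40 cells stably expressing hTDP1, seeded 400/well; qHTS titration format.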
# Giardia killer – kills Giardia lamblia; 340,000 compounds, 0.15% hits; activity change, % at 7.66 µM, hits read low; Giardia lamblia trophozoite viability; AID 540267; in the data active = activity change below about -80%; inconclusive = between about -30% and that limit;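 also: parasites exposed to compound for two days anaerobically before the ATP read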
#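 Trophozoites 100 cells/well + cpd; 48 hrs, 37 deg C, anaerobic. ATPLite 1-Step added, 15-30 min RT, luminescence read (ATP-based viability).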
# TDP1 cell noCPT – qHTS for Inhibitors of human tyrosyl-DNA phosphodiesterase 1 (TDP1): qHTS in cells in absence of CPT | DT40 Tdp1-/- hTDP1 cells, no CPT, ATP luminescence, 48 h | Potency, µM (top dose mostly 46.2 µM), for inactives: at the top dose activity change, negative = growth inhibition, actives largely listed as inhibitors | 420,000 compounds, 15% hits; also: potency is read from the fitted curve at half-maximal effect; nearly all actives have a fitted effect of over 55% in size
#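 Seeded 400 DT40-hTDP1 cells/well (vehicle DMSO, no 20 nM CPT); pinned compounds; ≥48 hr at 37 °C; CellTiter-Glo luminescence as viability measure.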
# ELG1 repair inh – blocks ELG1-dependent DNA repair in HEK293T cells | 330,000 compounds, 2.3% hits | Potency, µM (doses to about 46.1 µM), for the others: at the highest dose activity change, negative = inhibition, hits mostly inhibitors | HEK293T ELG1-luciferase reporter, luminescence, 16 h; DNA damage induced by 5-fluorouridine; also: potency is read from the fitted curve at half-maximal effect; nearly all actives have a fitted effect of over 55% in size
#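 HEK293T cells expressing luciferase-tagged ELG1 (2,000/well) received 5-Fluorouridine plus compound or DMSO for 16 hr at 37 °C. Luciferase was read by ONE-Glo luminescence after 30 min at room temperature.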
# TDP1 block – blocks human tyrosyl-DNA phosphodiesterase 1; AID 485290; Q9NUW8; Potency, µM (top dose mostly 130 µM), for inactives: at the highest dose activity change, negative = inhibition, actives largely listed as inhibitors; recombinant TDP1, AlphaScreen DNA substrate cleavage; 350,000 compounds, 0.28% hits; also: potency is read from the fitted curve at half-maximal effect; nearly all actives have a fitted effect of over 40% in size
# Target sequence (Q9NUW8 whole entry, looked up): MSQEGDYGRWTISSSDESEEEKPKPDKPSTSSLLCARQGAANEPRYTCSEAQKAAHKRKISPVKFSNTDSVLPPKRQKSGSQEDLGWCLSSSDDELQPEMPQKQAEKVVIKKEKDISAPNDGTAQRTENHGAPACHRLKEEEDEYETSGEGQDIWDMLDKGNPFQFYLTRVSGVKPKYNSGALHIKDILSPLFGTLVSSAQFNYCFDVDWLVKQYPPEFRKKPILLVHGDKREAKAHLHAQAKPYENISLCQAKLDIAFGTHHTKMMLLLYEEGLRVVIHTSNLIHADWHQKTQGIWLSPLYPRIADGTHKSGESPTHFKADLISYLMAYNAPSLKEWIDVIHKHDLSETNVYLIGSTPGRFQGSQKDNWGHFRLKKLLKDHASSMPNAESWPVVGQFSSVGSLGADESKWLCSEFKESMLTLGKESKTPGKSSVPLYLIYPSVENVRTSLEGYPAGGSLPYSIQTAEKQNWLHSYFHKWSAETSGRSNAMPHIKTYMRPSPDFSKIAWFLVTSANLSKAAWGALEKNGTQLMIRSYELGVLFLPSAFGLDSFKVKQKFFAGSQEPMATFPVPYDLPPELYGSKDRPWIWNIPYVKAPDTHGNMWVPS
#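 Enzyme-compound mixtures sat 15 min at room temperature, followed by a 5 min reaction with 15 nM final substrate and 10 min with AlphaScreen beads. Recombinant human Tdp1 was used at 1 nM final.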
# IL-1B inflam inh – inhibitors of inflammasome signaling (IL-1 beta secretion) | THP-1 LPS/ATP IL-1B secretion, AlphaLISA, 16 h; stronger effect = lower value | activity change, % at 57.5 µM | 360,000 compounds, 4.7% hits; in the data active = activity change below about -50%; inconclusive = mostly about -30% to -49%
#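 Secreted IL-1B measured by AlphaLISA bead assay after 16 h compound exposure of THP-1 cells; compounds (final up to 57.5 uM) added 1 h before LPS (250 ng/mL) and ATP (1.25 mM) stimulation; lower signal means less secretion.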
# Numbers without * were called inactive; u = inconclusive; x = not tested or not shown; [ ] = another dose, or the depositor's remark. In the library only some 19% were active in any assay of this set; here they are far more common. Unless noted, calls follow the shape of the dose curve; as a rule, active = well fitted curve in the direction sought with a large enough effect; inconclusive = small, poorly fitted or top-dose-only effect, or another doubt; inactive = no such curve, though single readings can be large; an effect the other way counts as inactive or inconclusive. % is scaled to controls: 0 for no effect and ±100 for the full control effect.
SMILES,TDP1 cell CPT,Giardia killer,TDP1 cell noCPT,ELG1 repair inh,TDP1 block,IL-1B inflam inh
CC(C)c1ccc(NC(=O)Cn2c(=O)n(CC3CCC(C(=O)NCCc4ccccc4)CC3)c(=O)c3ccccc32)cc1 (stereo unspecified),16µM*,x,15µM*,x,5%,x
COc1cc(OC)c(NC(=S)Nc2cccc(C)c2)cc1Cl,-27%,-7,9.2µM*,4%,-3%,-12
Cc1oc2ncnc(N3CCCCC3)c2c1C(=O)NCC1CCN(Cc2ccc(F)cc2)CC1,-26%,x,-23%,x,-4%,x
Cc1cc2c(cc1C)N(C(=O)CCl)CC(=O)N2,2.3µM*,x,2.6µM*,x,x,-65*
O=C(CNS(=O)(=O)c1cccs1)N1CCN(c2cccc(C(F)(F)F)c2)CC1,16µM*,x,21µM*,x,5%,x
COc1cccc(CNC(=O)C2CCN(c3nnc(-n4c(C)ccc4C)s3)CC2)c1,u,x,15µM*,x,5%,x
O=C(NC(c1ccc(-c2ccccc2)cc1)c1cnccn1)C1CCN(Cc2cccc(C(F)(F)F)c2)CC1 (stereo unspecified),26µM*,x,18µM*,x,x,-63*
CC(C)(C)OC(=O)N1CCC[C@H]1C(O)(c1ccccc1)c1ccccc1,x,x,x,x,3%,x
Cc1ccc(N(C)C(=O)Cn2ncc3c([nH]c4ccccc43)c2=O)cc1C,12µM*,x,u,x,2%,x
Cc1c(C)n(Cc2ccccc2)c2ncnc(N)c12,15µM*,-4,23µM*,16µM*,8%,-6
CCn1c(O)c(/C=C/C=C/C=Nc2ccccc2)sc1=S,u,25,26µM*,8%,8%,-7
C/C(=N\NC(=O)Cn1cc([N+](=O)[O-])cn1)c1ccco1,10%,u,11%,21%,8%,9
Cc1ccc(NS(=O)(=O)c2ccc(C(=O)NCCCN3CCCC3=O)cc2)cc1C,13µM*,-9,23µM*,0%,-4%,1
CC1=C(C)C(=O)C(C(CCCCCC(=O)O)c2ccccc2)=C(C)C1=O (stereo unspecified),17µM*,x,u,x,x,x
Cc1ccc(S(=O)(=O)n2cnc(C)c2)cc1,-15%,-7,-7%,-2%,x,6
CC(C)(C)OC(=O)N1CCN(c2ccc(NC(=O)Cn3nnc(-c4ccccc4)n3)cc2)CC1,u,7,23µM*,7%,7%,-9
CC(C)Oc1ccc(/C=C/C(=O)NCC2COc3ccccc3O2)cc1 (stereo unspecified),8%,3,u,-24%,3%,-72*
COc1ccc2nc(C)cc(Sc3nc4ccccc4s3)c2c1,9.2µM*,-1,9.2µM*,5.2µM*,0%,-99*
Cc1ccc(C)c(CN2C(=O)c3ccccc3S(=O)(=O)c3ccc(C(=O)NCCC4=CCCCC4)cc32)c1,u,x,u,x,7%,x
Cn1c(C(=O)O)c(CC(=O)NCc2cccnc2)c2ccccc21,-1%,-3,-8%,13%,-3%,22
Cn1c(=O)c2c(SCC(=O)N3CCc4ccccc43)nc(-c3ccccc3Cl)nc2n(C)c1=O,6%,x,-2%,x,-3%,x
CC(C)[C@@H](OCc1ccccc1)[C@H](C)/C=N\OC[C@@H](O)[C@@H]1O[C@@H]2OC(C)(C)O[C@@H]2[C@H]1O,x,x,x,x,8%[21 µM],x
CCN1CCc2c(sc(N)c2C#N)C1,u,0,23µM*,-3%,4%,14
CS/C(=N\S(=O)(=O)c1cccs1)Nc1ccc(F)c(Cl)c1,-13%,-6,u,29%,-2%,11
CCCCN1CC(c2nc3ccccc3n2CCCCOc2ccccc2C)CC1=O (stereo unspecified),7.3µM*,x,5.8µM*,x,3%,x
SMILES,TDP1 cell CPT,Giardia killer,TDP1 cell noCPT,ELG1 repair inh,TDP1 block,IL-1B inflam inh
Cn1c(=O)c2c(SCc3ccccn3)nc(CC(C)(C)C)nc2n(C)c1=O,21µM*,12,21µM*,u,-2%,44
Cc1ccccc1C(=O)Nc1ccccc1N1CCCCC1,u,-18,16µM*,-7%,0%,37
COc1cc(C(C)C)c2c(c1)S(=O)(=O)N(COc1cc(=O)n3cccc(OCCN4CCCCC4)c3n1)C2=O,x,x,x,x,17%,x
COc1ccc(CCNC(=O)c2ccccc2OCc2c(C)noc2C)cc1,u,-13,u,-9%,2%,4
Cc1cccc(C)c1NC(=O)C(c1ccncc1)n1c(=O)c(-c2cc3ccccc3[nH]2)nc2ccccc21 (stereo unspecified),12µM*,x,21µM*,x,x,-17
CCn1c(SCc2ccccc2)nc2ccccc2c1=O,-6%,-1,-22%,x,x,50
CCCC1=NN(C(=O)C(=O)Nc2ccc(Br)cc2)C(O)(C(F)(F)F)C1 (stereo unspecified),4.1µM*,-3,4.6µM*,-17%,1%,21
Cc1ccc2[nH]c3c(=O)n(CC(=O)N(CCN(C)C)Cc4ccccc4)ncc3c2c1,u,x,23µM*,x,4%,x
CC(C)Oc1ccc(C(=O)N2CCN(CCc3ccccn3)CC2)cc1,1%,x,1%,x,-3%,x
Cc1cc(C)cc(NC(=O)CCNS(=O)(=O)c2cc(Br)cnc2N)c1,5%,-11,-1%,14%,2%,-4
Cc1ccc2c(c1)N(C(=O)N1CCC(C(=O)NC3CCCCCC3)CC1)CC(C)O2 (stereo unspecified),u,x,u,x,-8%,x
COCC1CCN(Cc2nc(-c3ccc4c(c3)OCO4)no2)C1 (stereo unspecified),3%,-15,-12%,u,0%,8
CCOC(=O)c1c(NC(=O)c2ccccc2N(C)S(=O)(=O)c2ccccc2)sc2c1CCCC2,u,-11,21µM*,u,-3%,-9
CN(c1ccccc1)S(=O)(=O)c1ccc(C(=O)Nc2nnc(-c3ccco3)o2)cc1,15µM*,-2,21µM*,16µM*,9%,22
CC(C)CCNC(=O)c1cc2cc(S(=O)(=O)N3CCCCC3)ccc2n1C,u,x,u,x,5%,x
COc1ccc(C(CNC(=O)COc2ccccc2)N2CCOCC2)cc1 (stereo unspecified),7%,2,3%,26%,0%,-1
